This is a sample that favours compounds with a hit; in the whole collection about 15% have one here.
Pf growth 96h – Primary qHTS for delayed death inhibitors of the malarial parasite plastid, 96 hour incubation | P. falciparum luciferase reporter growth, 96 h | Potency, µM (highest dose often 28.7 µM), for the others: top-dose activity change, negative = inhibition, most hits filed as inhibitors | 320,000 compounds, 6.9% hits; note: potency is the fitted concentration of half-maximal effect; % is set by controls: 0 for no effect and ±100 for the full control effect
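96 h incubation, 37 C, 5% CO2, of luciferase-reporter P. falciparum-infected RBCs (2% hematocrit, 0.05% parasitemia final) with test compounds; endpoint luminescence.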
Sm TGR inh – qHTS Assay for the Inhibitors of Schistosoma Mansoni Peroxiredoxins | Schistosoma mansoni thioredoxin glutathione reductase (TGR), Q962Y6 | purified TGR, DTNB reduction, TNB absorbance 405 nm | Potency, µM (titrated, usually from 114 µM), for inactives: at the top dose activity change, negative = inhibition, usual class: inhibitors | 360,000 compounds, 3% hits; note: potency is the fitted concentration of half-maximal effect; % is set by controls: 0 for no effect and ±100 for the full control effect; nearly all actives have a fitted effect of over 60% in size
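TGR 20 nM + NADPH 100 uM (dispensed conc.), cpd preinc 15 min RT; start with NADPH (500 uM addition) then DTNB (15 mM addition). Kinetic TNB absorbance, 405 nm filter. Four-parameter Hill fit across titration.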
SARS PLpro yeast – qHTS of Yeast-based Assay for SARS-CoV PLP. S. cerevisiae expressing SARS-CoV PLpro, growth rescue. Potency, µM (titrated, usually from 32.9 µM), for inactives: top-dose activity, positive = growth rescue, most hits filed as activators. 330,000 compounds, 0.19% hits. AID 485353, 2010; calls by dose curve; note: potency is the fitted concentration of half-maximal effect; 0% is about no effect; nearly all actives have a fitted effect of over 55% in size
Pf growth 48h – Primary qHTS for delayed death inhibitors of the malarial parasite plastid, 48 hour incubation; AID 504832, 2011; 310,000 compounds, 5.9% hits; P. falciparum luciferase growth in erythrocytes, 48 h; Potency, µM (highest dose often 28.7 µM), for the others: top-dose activity change, negative = inhibition, most hits filed as inhibitors; note: potency is the fitted concentration of half-maximal effect; % is set by controls: 0 for no effect and ±100 for the full control effect
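Luminescence readout; reporter = integrated firefly luciferase in P. falciparum. RBC culture at 2% hematocrit, 0.1% parasitemia final, 37 C/5% CO2; decreased signal taken as growth inhibition.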
HCMV inh – qHTS Assay for inhibitors of the human cytomegalovirus (HCMV); AID 1259415, 2018; HFF cells, HCMV-luciferase reporter, 72 h; active compounds read low; 410,000 compounds, 4.5% hits; activity change, negative = inhibition, % at 57.5 µM; in the data active = activity change below about -60%; inconclusive = no clear call, values can overlap the other calls; inactive = above about -39%; note: % is set by controls: 0 for no effect and ±100 for the full control effect
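Screen run at 2 compound doses on HFFs infected with reporter HCMV, MOI 1 PFU/cell. Luciferase activity from cell lysates at 72 h post infection gave inhibition relative to buffer-only and Salinomycin wells.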
HCV inh – qHTS Assay for Inhibitors of Hepatitis C Virus (HCV); Huh7.5.1 HCVcc-Cre infection, luciferase reporter, 44 h; Potency, µM (top dose mostly 41.8 µM), for the others: at the top dose activity change, negative = inhibition, usual class: inhibitors; 340,000 compounds, 3.4% hits; note: potency is the fitted concentration of half-maximal effect; % is set by controls: 0 for no effect and ±100 for the full control effect
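Whole-lifecycle infectious HCVcc-Cre system; cells 1,000/well, compound then virus (~0.5 moi) added 4 h after plating, 44 h culture. Luciferase read 15 sec following 15 min substrate incubation, room temp.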
Active calls of the source: *; i = inactive; ? = inconclusive; . = no result given; [ ] = remark or other dose. Unless noted, calls come from the whole dose curve; as a rule, active = well fitted curve in the direction sought with a large enough effect; inconclusive = small, poorly fitted or top-dose-only effect, or another doubt; inactive = no such curve, though single readings can be large; an effect the other way counts as inactive or inconclusive.

SMILES	Pf growth 96h	Sm TGR inh	SARS PLpro yeast	Pf growth 48h	HCMV inh	HCV inh
COc1cccc(CN(C)CC(O)COc2cc(Cl)ccc2Cl)c1 (configuration not stated)	?	-1%	-1%	10µM*	-12	?
Cc1cccc(C)c1OCc1nc2c3c(-c4ccccc4)c(-c4ccccc4)oc3ncn2n1	.	7%	.	.	-18	.
C=CCN(Cc1ccc(Cl)s1)C(=O)c1cc(S(=O)(=O)N2CCOCC2)ccc1F	?	-5%	-2%	13µM*	0	9%
O=C(O)COCC(=O)N1CCN(c2cc(C(F)(F)F)nc3ccccc23)CC1	10%	3%	0%	15%	-14	15%
Cc1nc(N2CCN(c3ccccn3)CC2)c2c(C)c(C(=O)Nc3ccc(F)cc3Cl)sc2n1	14%	-2%	5%	?	?	?
COc1ccc(CCNC(=O)CCN2C(=O)COc3ccc(C)cc32)cc1OC	30%	0%	1%	7%	-8	2.8µM*
Cc1cccc(C(=O)n2nc(-c3ccco3)nc2NCc2ccccc2)c1	.	35µM*	.	.	32	.
FC(F)(F)c1cccc(-c2nc3c(NCCc4ccccn4)nccc3[nH]2)c1	.	.	.	.	-3	.
O=C1S/C(=C\C=C\c2ccco2)C(=O)N1c1ccc(O)cc1	31%	?	-54%	112%	?	?
O=C(O)c1ccc(-c2nc3ccccc3s2)o1	i	?	-1%	241%	2	13%
O=C(COC(=O)CNS(=O)(=O)/C=C/c1ccccc1)Nc1cccc2ccccc12	1%	.	0%	4%	-24	10%
CCCn1c(N)c(C(=O)CSc2nnc(-c3c[nH]c4ccccc34)n2C2CC2)c(=O)[nH]c1=O	.	.	8%	.	23	?
COCc1cc(C)nc(SCC(=O)Nc2cccc3cccnc23)c1C#N	12µM*	-1%	-12%	15%	-12	13%
COC(=O)[C@H](CC(C)C)N(Cc1ccccc1)S(=O)(=O)N(Cc1ccccc1)[C@@H](CC(C)C)C(=O)OC	.	.	-14%	.	-69*	7%
CC1CC(C)CN(CCOc2cccc(Cl)c2Cl)C1 (configuration not stated)	-9%	-10%	-16%	?	?	?
O=C(N[C@H]1CC[C@@]23CCCN2C(=O)CCC[C@H]3[C@H]1Cc1ccccc1)C1CCOC1 (some centres not stated)	.	.	.	.	-10	.
CCc1ccc(NC(=O)[C@H](C)NC(=O)C2CCN(C(=O)[C@@H](NC(=O)OC(C)(C)C)C(C)C)CC2)cc1	?	-2%	1%	?	-71*	-12%
CN(Cc1ccccc1)C(=O)c1cccc(NC(=O)Cc2ccc(NC(=O)C3CCCN(C(=O)C4CCCCC4)C3)cc2)c1 (configuration not stated)	.	.	.	.	6	7.9µM*
CCOC(=O)CC(NC(=O)C(Cc1ccc(N(CCCl)CCCl)cc1)NC(C)=O)C(=O)OCC (configuration not stated)	11%	-4%	0%	9.3µM*	-92*	?
CCCN1C(=O)c2cc(C(=O)Nc3cccc(C(C)=O)c3)ccc2C1Nc1cccc(C(C)=O)c1 (configuration not stated)	?	-1%	-3%	?	8	?
Cc1ccc(CNc2nc(-c3ccco3)nn2C(=O)c2ccccc2[N+](=O)[O-])cc1	.	-8%	.	.	81	.
CC(C)(C)c1ccc(CCC2OCC(C[N+]3(C)CCOCC3)O2)cc1 (configuration not stated)	2.6µM*	5%	0%	?	-35	9%
COc1ccc(NS(=O)(=O)c2ccc3[nH]c4c(c3c2)CCCC4)cc1Cl	.	3%	.	.	1	.
CN(Cc1ccccc1)C(=O)c1cccc(NC(=O)Cc2cccc(NC(=O)C3CCN(C(=O)C4CCC4)CC3)c2)c1	.	.	.	.	-10	-21%
O=[N+]([O-])/C=C/c1cn(Cc2ccc(Cl)cc2)c2ccccc12	?	-7%	-17%	3.7µM*	-39	?
SMILES	Pf growth 96h	Sm TGR inh	SARS PLpro yeast	Pf growth 48h	HCMV inh	HCV inh
C=C(C)COc1ccc(-c2[nH]ncc2-c2ccccc2)c(O)c1	?	6%	-20%	10µM*	?	-22%
CCN(CC)CCCn1c2c(c(SCC(=O)Nc3nc4ccccc4s3)nc1=O)CCC2	13µM*	7%	6%	?	-2	?
O=C(Nc1ccc(F)cc1)Nc1ccc2snnc2c1	.	-8%	.	.	-75*	.
CCOC(=O)c1c(NC(=O)COc2ccc(Cl)cc2Cl)sc2c1CCCCC2	.	5%	.	.	-4	.
CCS(=O)(=O)Nc1cccc(C(=C2CCCCC2)c2cnc[nH]2)c1	?	-5%	.	12µM*	-17	8%
Cc1cc(=O)oc2c3c(cc(OCC(=O)NCC4CCC(C(=O)O)CC4)c12)OC(C)(C)CC3 (configuration not stated)	?	-11%	3%	?	5	6%
COc1ccc(N(C(=O)c2snc(C(N)=O)c2N)C(C(=O)NC2CCCC2)c2cc(OC)ccc2OC)c(OC)c1 (configuration not stated)	-10%	-2%	1%	1.9µM*	-35	?
O=C(NCC1(N2CCCCC2)CCCCC1)c1cccc(NS(=O)(=O)c2ccccc2)c1	?	-1%	-4%	?	-17	-10%
Cc1cccc(N2C(=O)NC(=O)/C(=C\C=C\c3ccco3)C2=O)c1	34%	?	-1%	6%	0	?
CCOc1ccc(CN2CCc3nc(Nc4ccc5c(c4)OCCO5)ncc3C2)cc1	.	8%	.	.	35	.
CCC1=[N+](CC(=O)c2ccc(C)cc2)CCn2c(C)ccc21	?	-34%	0%	3.3µM*	-63*	?
O=c1[nH][nH]c(C(F)(F)F)c1C=Nc1ccccc1	8%	-19%	2%	36%	-7	5%
C=CCn1c(CSc2ccccc2[N+](=O)[O-])n[nH]c1=S	4%	-19%	0%	.	66	7%
O=C(CSc1cccc2cccnc12)N/N=C/c1ccc(F)cc1	11%	1%	-1%	-4%	1	-10%
CCC(=O)Oc1ccc(C(=O)Nc2ccc3c(c2)C(=O)N(C2CCCCC2)C3=O)cc1	10µM*	-12%	4%	.	-39	?
